One test relates to TAB109. Nature of the test: qHTS profiling for inhibitors of Plasmodium falciparum proliferation (AID 504749). Further: nearly all actives have a fitted effect of over 60% in size. Further: potency means the concentration at half of the fitted maximal effect. The following applies: P. falciparum in erythrocytes, SYBR Green DNA, 72 h; series mostly up to 28.7 µM. Put shortly:
(§1)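 Each compound contacts P. falciparum-infected red blood cells for 72 h at 37 C; lysis buffer (Tris, EDTA, saponin, Triton X, SYBR Green I) is added and fluorescence measured next morning; values normalized to controls.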

A further test relates to TAB113. The test is described as above. Conditions: P. falciparum in erythrocytes, SYBR Green DNA, 72 h; series mostly up to 28.7 µM. In a few lines: as §1
The subject of another test is TAB165. The test is described as above. Conditions: P. falciparum in erythrocytes, SYBR Green DNA, 72 h; series mostly up to 28.7 µM. In a few lines:
as §1

A further test has as its system W2. The description is as above. Conditions: P. falciparum in erythrocytes, SYBR Green DNA, 72 h; series mostly up to 28.7 µM. In a few lines: as §1
A further test concerns HEK293. The test can be described thus: Cytotoxic Profiling of Annotated Libraries Using Quantitative High-Throughput Screening (AID 1296008). Further: nearly all actives have a fitted effect of over 60% in size. On max response: on the % scale 0 is the no-effect control and ±100 the full control effect. Conditions: Five cell lines viability, CellTiter-Glo ATP luminescence, 48-72 h; max response: active compounds read low. In a few lines: (§2)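 Cells exposed to compounds for 48 or 72 hr at 37 degrees Celsius. Viability read as ATP-coupled luminescence with CellTiter-Glo after 10 min at room temperature.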

For test [1], the system named is HaCat. The description is as above. Conditions: Five cell lines viability, CellTiter-Glo ATP luminescence, 48-72 h; max response: active compounds read low. Put shortly:
as §2

Another test concerns KB-3-1. The description is as above. Conditions: Five cell lines viability, CellTiter-Glo ATP luminescence, 48-72 h; max response: active compounds read low. Put shortly: as §2
The test system of the next test is NIH3T3. Described as above. Conditions: Five cell lines viability, CellTiter-Glo ATP luminescence, 48-72 h; max response: active compounds read low. Put shortly:
as §2

The subject of a further test is HEK293T. Nature of the test: qHTS assay to identify novel small-molecules to repurpose for Merkel cell carcinoma treatment (AID 1296009). Further: nearly all actives have a fitted effect of over 60% in size. Conditions: MCC and control cell lines, CellTiter-Glo viability, 72 h; at 44.8 µM (top of the series) unless noted. Put shortly: (§3)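 Dose-response viability screen; 72 hr exposure at 37 degree celsius; CellTiter-Glo added, 10 min room temperature, luminescence read; RLUs scaled between no-cell and DMSO wells.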

Another test relates to MCC-13. Described as above. Conditions: MCC and control cell lines, CellTiter-Glo viability, 72 h; series mostly up to 46 µM. Put shortly:
as §3

A further test relates to MCC-26. Described as above. The following applies: MCC and control cell lines, CellTiter-Glo viability, 72 h; series mostly up to 46 µM. In a few lines: as §3
The subject of the next test is MKL-1. The description is as above. The following applies: MCC and control cell lines, CellTiter-Glo viability, 72 h; series mostly up to 46 µM. In a few lines: as §3
Another test has as its system MKL-2. The description is as above. The following applies: MCC and control cell lines, CellTiter-Glo viability, 72 h; series mostly up to 46 µM. In a few lines: as §3
The subject of the next test is UISO. The description is as above. Conditions: MCC and control cell lines, CellTiter-Glo viability, 72 h; series mostly up to 46 µM. Put shortly:
as §3

Another test relates to WaGa. Described as above. Conditions: MCC and control cell lines, CellTiter-Glo viability, 72 h; series mostly up to 46 µM. In a few lines:
as §3

Another test concerns C33A. The test can be described thus: Primary qHTS to identify gynecologic anti-cancer compounds using libraries of approved drugs and bioactive compounds (AID 1345084). Further: on the % scale 0 is the no-effect control and ±100 the full control effect; nearly all actives have a fitted effect of over 55% in size. Conditions: Gynecologic cancer cell panel viability, ATPlite luminescence, 48 h; series mostly up to 57.5 µM. Put shortly:
(§4)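 48 h compound exposure at 37 C, 5% CO2; five-point qHTS. ATPlite luminescence readout of cell ATP.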

Another test has as its system CAOV3. The test is described as above. The following applies: Gynecologic cancer cell panel viability, ATPlite luminescence, 48 h; series mostly up to 57.5 µM. Put shortly: as §4
Test [2] concerns HACAT. Nature of the test: qHTS assay to identify novel small-molecules to repurpose for Merkel cell carcinoma treatment (AID 1296009). Further: nearly all actives have a fitted effect of over 60% in size. The following applies: MCC and control cell lines, CellTiter-Glo viability, 72 h; at 44.8 µM (top of the series) unless noted. Put shortly:
as §3

A further test has as its system CRL-7250. Nature of the test: Cytotoxic Profiling of Annotated Libraries Using Quantitative High-Throughput Screening (AID 1296008). Further: nearly all actives have a fitted effect of over 60% in size. On max response: on the % scale 0 is the no-effect control and ±100 the full control effect. Conditions: Five cell lines viability, CellTiter-Glo ATP luminescence, 48-72 h; max response: active compounds read low. In a few lines:
as §2

Each structure is given as a SMILES string. Inconclusive results are not listed. A number with no mark means an inactive call. The source made the active and inactive calls. The call rests on the fitted dose curve; in most records, active means well fitted curve in the direction sought with a large enough effect; inconclusive means small, poorly fitted or top-dose-only effect, or another doubt; inactive means no such curve, though single readings can be large; an effect the other way counts as inactive or inconclusive.

For the compound `CCC1Nc2cc(Cl)c(S(N)(=O)=O)cc2S(=O)(=O)N1` (stereo not given), the Potency result in the test with TAB109, in the test on TAB113, with TAB165, with W2, with MCC-13 and in the test on MCC-26 was “inactive” each time. In addition, the Potency entry in the test with MKL-1, in the test on MKL-2, in the test on UISO, in the test with WaGa, with C33A and in the test with CAOV3 was “inactive” each time. For the same compound, the outcome with HEK293 and in the test on HEK293T was inactive. Besides, the values for the max response with HaCat [1], in the test with KB-3-1 and with NIH3T3 were 3.1%, -3.7% and 3.7%, respectively.
In the case of `CC(C)[C@@H]1CC[C@@H](C)CC1=O`, the max response in the test on HEK293 was -11.3%; in the test with KB-3-1, -7.81%; with NIH3T3, 4.81%. In addition, the compound was classed as inactive in the test on HaCat [1] and in the test on HACAT [2]. Also, the Potency entry with MCC-13, in the test on MCC-26, in the test with MKL-1, with MKL-2, in the test with UISO and with WaGa was “inactive” in each case. Besides, the Potency entry in the test with C33A is “inactive”.
Turning to `COc1cc(C(=O)N2CCCCCCC2)cc(OC)c1OC`, the Potency result in the test with TAB109, in the test on TAB113, with TAB165, in the test on W2, in the test with MCC-13 and in the test on MCC-26 was “inactive” in each case. Besides, the Potency entry in the test with MKL-1, with MKL-2, in the test with UISO, in the test with WaGa and with C33A was “inactive” in each case. Further, the max response in the test on HEK293 was 0.115%; with KB-3-1 it was -4.88%; in the test on NIH3T3, 2.92%. In addition, the compound was classed as inactive in the test with HaCat [1] and in the test with HACAT [2].
Turning to `CN(CCCN1c2ccccc2CCc2ccccc21)CC(=O)c1ccc(Cl)cc1`, the Potency was 7.94 µM (active) in the test on TAB109, 10 µM (active) in the test with TAB113, 8.91 µM (active) with TAB165 and 3.38 µM (active) in the test with W2. Moreover, the max response is -9.87% with CRL-7250, -17.1% with HaCat [1] and 3.31% in the test with NIH3T3. For the same compound, the Potency result with MCC-13, with MCC-26, in the test with MKL-1, with C33A and in the test with CAOV3 was “inactive” in each case.
As to `NC(=O)C1(N2CCCCC2)CCN(CCCC(=O)c2ccc(F)cc2)CC1`, the Potency entry in the test with TAB165, with MCC-13, with MCC-26, in the test with MKL-1, in the test on MKL-2 and with UISO was “inactive” in each case. Besides, the Potency entry in the test with WaGa, in the test on C33A and in the test on CAOV3 was “inactive” throughout. Besides, the max response was -19.7% with HEK293, 5.68% in the test on KB-3-1 and -2.39% in the test on NIH3T3. For the same compound, the compound was classed as inactive in the test with HaCat [1] and in the test on HACAT [2].
In the case of `COc1cc(C(=O)NCc2ccc(OCCN(C)C)cc2)cc(OC)c1OC`, the Potency entry in the test with TAB109, with TAB113, in the test on TAB165, in the test with W2, in the test with MCC-13 and in the test with MCC-26 was “inactive” in each case. In addition, the Potency entry in the test with MKL-1, in the test on MKL-2, in the test with UISO, in the test on WaGa and with C33A was “inactive” throughout. Moreover, the max response in the test on CRL-7250 was -8.61%; with HaCat [1], 4.17%; in the test with KB-3-1, -11.1%; in the test on NIH3T3 it was -0.23%.
Take `CN1CCN(C2=Nc3cc(F)ccc3Cc3ccccc32)CC1`: the Potency entry in the test on TAB109, with TAB113, in the test on MCC-13, in the test on MCC-26, with MKL-1 and with MKL-2 was “inactive” each time. Besides, the Potency result with UISO, in the test with C33A and in the test with CAOV3 was “inactive” in each case. For the same compound, in the test on W2, the Potency is 7.57 µM (active). In addition, the max response in the test on CRL-7250 was -25%; in the test with HaCat [1] it was -42.8%; in the test on KB-3-1 it was 0.909%; with NIH3T3 it was -19.6%.

Values taken from PubChem BioAssay (NCATS).
